From the supplement of paper PMC7801607

Columns and labels:
CHO = assay: % viability of CHO cells (MTT); higher = less toxic; settings: 48 h
Procedure, shortened: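 CHO cells were seeded at 10^6 cells/well in 200 µL and left overnight to attach. The medium was then replaced with fresh medium containing compound at 2 or 20 µM for 48 h. Survival was read colorimetrically with the tetrazolium (MTT) assay. Percent viability was expressed relative to untreated cells.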

HepG2-A16-CD81 = assay: % inhibition of HepG2 viability (CellTiter-Glo); higher = more toxic; settings: 5 µM
[1] = system: Plasmodium falciparum NF54 stage IV/V gametocytes; assay: % inhibition of gametocyte viability (PrestoBlue); higher = more inhibition; settings: 48 h
Procedure, shortened: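 Stage IV/V NF54 gametocytes (2% gametocytaemia, 5% haematocrit, 100 µL/well) were exposed to compound at 1 or 5 µM. Incubation was 48 h at 37 °C, stationary and hypoxic, followed by 10 µL PrestoBlue for 2 h. Fluorescence at 612 nm was read on 70 µL of transferred supernatant. Percent inhibition of gametocyte viability was normalised to DMSO and kill controls from a single run.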

[2] = system: Plasmodium falciparum NF54 asexual blood stage; assay: % inhibition of asexual blood stage proliferation (pLDH); higher = more inhibition; settings: 72 h
Procedure, shortened: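 Plasmodium falciparum NF54 ring-stage cultures (1% haematocrit, 2% parasitaemia) were exposed to compound at 2 or 20 µM in 96-well plates. Incubation was 72 h at 37 °C under 4% CO2, 3% O2 and 93% N2. Survival was read colorimetrically at 620 nm with the parasite lactate dehydrogenase assay. Percent inhibition of asexual proliferation was normalised to DMSO and kill controls, and the screen was run on two separate occasions.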

[3] = system: Plasmodium falciparum NF54 stage IV/V gametocytes; assay: % inhibition of gametocyte viability (ATP bioluminescence); higher = more inhibition; settings: 24 h
Procedure, shortened: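 In 96-well plates, compound at 1 or 5 µM was added to 30,000 density-gradient-enriched stage IV/V NF54 gametocytes per well and incubated for 24 h at 37 °C. ATP readout used the Promega BacTiter Glo bioluminescence system. Percent inhibition of gametocyte viability comes from a single run, normalised to control wells.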

[4] = system: Plasmodium falciparum NF54 stage IV/V gametocytes; assay: % inhibition of gametocyte viability (luciferase reporter); higher = more inhibition; settings: 48 h
Procedure, shortened: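 Percent inhibition came from luminescence and was normalised to controls in a single run. Gametocytes (stage IV/V, NF54-Pfs16-GFP-Luc line, 2% gametocytaemia, 2% haematocrit) were treated with compound at 1 or 5 µM and incubated for 48 h at 37 °C without agitation under hypoxia. Readings used 30 µL lysate with 30 µL Promega luciferin substrate on a GloMax-Multi+ reader, integrating for 10 s.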

[5] = system: Plasmodium berghei ANKA liver stage in HepG2-A16-CD81; assay: % inhibition of liver stage parasite viability (luciferase); higher = more inhibition; settings: 5 µM; 48 h
Experimental: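 Single-concentration screen of the MMV Pandemic Response Box. P. falciparum NF54 asexual blood stages: pLDH assay, 72 h at 37 °C, 2 and 20 µM, n=2. Stage IV/V gametocytes (NF54): luciferase reporter (NF54-Pfs16-GFP-Luc, 48 h), ATP bioluminescence (24 h) and PrestoBlue (48 h) at 1 and 5 µM, n=1. P. berghei liver stage (luciferase in HepG2-A16-CD81, 48 h post infection) at 5 µM, n=4. All normalised to DMSO and kill controls as % inhibition.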
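Wherever % inhibition of HepG2 viability (CellTiter-Glo) is given: HepG2-A16-CD81 hepatoma cells plated as in the liver-stage assay but without sporozoites, with DMSO wells as negative and 25 µM puromycin as positive control.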

SMILES	% viability of CHO cells (CHO; 2 µM) [%]	% viability of CHO cells (CHO; 20 µM) [%]	% inhibition of HepG2 viability (HepG2-A16-CD81) [%]	% inhibition of gametocyte viability ([1]; 1 µM) [%]	% inhibition of gametocyte viability ([1]; 5 µM) [%]	% inhibition of asexual blood stage proliferation ([2]; 2 µM) [%]	% inhibition of asexual blood stage proliferation ([2]; 20 µM) [%]	% inhibition of gametocyte viability ([3]; 1 µM) [%]	% inhibition of gametocyte viability ([3]; 5 µM) [%]	% inhibition of gametocyte viability ([4]; 1 µM) [%]	% inhibition of gametocyte viability ([4]; 5 µM) [%]	% inhibition of liver stage parasite viability [5] [%]
NC[C@H]1OB(O)c2c(OCCCO)cccc21	123	109	-3.46	10.1	< 0	6.89	18.5	< 0	< 0	< 0	2.44	-16.7
CCc1ccccc1OCCN1CCCCCC1	96.9	109	14	15.5	15.2	10.6	87.1	6.82	< 0	< 0	2.04	17.2
Nc1nc2c(ncn2/C=C2/CC2(CO)CO)c(=O)[nH]1	102	5.45	-5.92	10.2	7.42	6.02	5.03	< 0	< 0	< 0	1.19	9.21
O=C(Nc1ccccc1)N(Cc1cc(Br)ccc1O)c1ccc(F)cc1	99.5	61.3	-2.44	27.2	8.98	6.3	14.7	< 0	< 0	< 0	< 0	17.9
CC(=N)N1CC[C@H](SC2=C(C(=O)O)N3C(=O)[C@@H]([C@@H](C)O)[C@H]3C2)C1	85.2	33.9	-4.07	< 0	< 0	5.77	14.6	< 0	< 0	< 0	0.678	5.53
O=C(/C(=C/c1ccc(Cl)cc1Cl)n1ccnc1)c1ccc(Cl)cc1	108	113	-2.24	38.5	85.8	56.2	75.6	40.3	86.2	80.5	99.8	26.7
Cc1nc(-c2ccc(C3N(C)c4ccc(F)cc4C(=O)N3c3ccccc3)s2)cs1 (stereo unspecified)	97.8	95.9	12.5	< 0	-0.427	15.3	72.5	< 0	< 0	< 0	< 0	31.9
O=C(Nc1ccc(F)cc1)c1nn(-c2ccccc2)c(=O)cc1Cl	110	106	2.98	30.6	81	35.1	98.7	2.79	5.32	29.4	91.6	3.89
